Assay results as given in the supplement of paper PMC12494721.
Structures can show the parent of a compound that is named as a salt.

Columns and labels:
Settings in all cases: incubation time: 27 h, anaerobic, 37 °C;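 for the amine columns active = adjusted P below 0.05 in both replicates with a change the same way and a mean fold change under 0.8 or over 1.25; inactive = the rest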
[1] = tested on: Clostridium sporogenes DSM 1664; assay: growth (OD595) fold change vs plate DMSO controls (fold change (ratio)); higher = more growth
Procedure, shortened: (§1)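 Anaerobic 27 h, 37 °C mGAM 96-well cultures were shaken, then read for absorbance at 595 nm. Values were blank-subtracted and corrected for compound background using 20 µM compound solutions in water. A calibration factor of 5 converted them to OD. Growth is the fold change versus the median of plate DMSO controls. Fold changes above 1.5 were set to NA, and values are the mean of 2 biological replicates.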

[2] = tested on: Escherichia coli IAI1; assay: as above
Procedure, shortened: as §1

[3] = tested on: Klebsiella aerogenes DSM 30053; assay: as above
Procedure, shortened: as §1

[4] = tested on: Ruminococcus gnavus DSM 108212; assay: as above
Procedure, shortened: as §1

[5] = tested on: Klebsiella aerogenes DSM 30053; assay: fold change of Histamine concentration vs plate DMSO controls (fold change (ratio)); higher = more amine produced, active = hit call of the paper (significant change in both replicates, either direction)
Procedure, shortened: (§2)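 Anaerobic mGAM cultures of four gut bacterial strains were grown at 37 °C for 27 h in 80 µL wells, starting at OD 0.1 before 1:1 dilution. Compounds were at 20 µM final (sweeteners 50 µM). Whole cultures were extracted with cold acetonitrile/methanol containing 0.1% formic acid and centrifuged. Amines were quantified by LC–triple-quadrupole MS (dynamic MRM) against external calibration curves and drift-corrected within batch. Each value is the fold change versus plate DMSO controls, averaged over 2 biological replicates.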

[6] = tested on: Clostridium sporogenes DSM 1664; assay: fold change of Tryptamine concentration vs plate DMSO controls (fold change (ratio)); higher = more amine produced, active = hit call of the paper (significant change in both replicates, either direction)
Procedure, shortened: as §2

[7] = tested on: Ruminococcus gnavus DSM 108212; assay: as above
Procedure, shortened: as §2

[8] = tested on: Escherichia coli IAI1; assay: fold change of Putrescine concentration vs plate DMSO controls (fold change (ratio)); higher = more amine produced, active = hit call of the paper (significant change in both replicates, either direction)
Procedure, shortened: as §2

[9] = tested on: Klebsiella aerogenes DSM 30053; assay: as above
Procedure, shortened: as §2

[10] = tested on: Escherichia coli IAI1; assay: fold change of Cadaverine concentration vs plate DMSO controls (fold change (ratio)); higher = more amine produced, active = hit call of the paper (significant change in both replicates, either direction)
Procedure, shortened: as §2

[11] = tested on: Klebsiella aerogenes DSM 30053; assay: as above
Procedure, shortened: as §2

[12] = tested on: Ruminococcus gnavus DSM 108212; assay: fold change of 2-Phenylethylamine concentration vs plate DMSO controls (fold change (ratio)); higher = more amine produced, active = hit call of the paper (significant change in both replicates, either direction)
Procedure, shortened: as §2

| SMILES | growth [1] | growth [2] | growth [3] | growth [4] | fold change of Histamine concentration [5] | fold change of Tryptamine concentration [6] | fold change of Tryptamine concentration [7] | fold change of Putrescine concentration [8] | fold change of Putrescine concentration [9] | fold change of Cadaverine concentration [10] | fold change of Cadaverine concentration [11] | fold change of 2-Phenylethylamine concentration [12] |
| --- | --- | --- | --- | --- | --- | --- | --- | --- | --- | --- | --- | --- |
| Cc1ccnc(NS(=O)(=O)c2ccc(N)cc2)n1 [Sulfamerazine] (20 µM) | 0.951 | 1.06 | 1.07 | 1.06 | 0.995 (inactive) | 0.975 (inactive) | 0.995 (inactive) | 1 (inactive) | 0.999 (inactive) | 1.01 (inactive) | 1.02 (inactive) | 0.97 (inactive) |
| Cc1cc(NS(=O)(=O)c2ccc(N)cc2)nc(C)n1 [Sulfisomidine] (20 µM) | 1.12 | 1.07 | 1.04 | 1.03 | 1.02 (inactive) | 1.08 (inactive) | 1.04 (inactive) | 0.985 (inactive) | 0.987 (inactive) | 0.993 (inactive) | 0.992 (inactive) | 1.08 (inactive) |
| C[N+](C)(C)CCOC(N)=O [Carbachol chloride] (20 µM) | 0.948 | 1 | 0.997 | 1.09 | 1.01 (inactive) | 1.07 (inactive) | 1.09 (inactive) | 0.986 (inactive) | 0.983 (inactive) | 0.957 (inactive) | 1.01 (inactive) | 1.11 (inactive) |
| CC=CC1=C(C(=O)O)N2C(=O)[C@@H](NC(=O)[C@H](N)c3ccc(O)cc3)[C@H]2SC1 [Cefprozil] (20 µM) | 0.404 | 1.01 | 0.983 | 0.5 | 1.06 (inactive) | 0.324 (active) | 0.637 (inactive) | 0.914 (inactive) | 1.02 (inactive) | 0.955 (inactive) | 1.02 (inactive) | 0.843 (inactive) |
| Cn1c(=O)c2c(ncn2C)n(C)c1=O [Caffeine] (20 µM) | 1.15 | 0.986 | 0.977 | 0.963 | 1.07 (inactive) | 0.982 (inactive) | 1.06 (inactive) | 0.987 (inactive) | 0.997 (inactive) | 1.03 (inactive) | 0.987 (inactive) | 1.06 (inactive) |
| CNCCc1ccccn1 [Betahistine mesylate] (20 µM) | 1.26 | 1 | 1.02 | 1.25 | 0.991 (inactive) | 0.994 (inactive) | 1.02 (inactive) | 1.03 (inactive) | 0.995 (inactive) | 0.967 (inactive) | 0.993 (inactive) | 1.01 (inactive) |
| S=c1[nH]cnc2nc[nH]c12 [Mercaptopurine] (20 µM) | 1.07 | 1.1 | 0.98 | 0.869 | 1.05 (inactive) | 1.01 (inactive) | 0.944 (inactive) | 1.06 (inactive) | 1 (inactive) | 0.879 (inactive) | 0.999 (inactive) | 0.959 (inactive) |
| CN1CC(=O)N2[C@H](c3ccc4c(c3)OCO4)c3[nH]c4ccccc4c3C[C@@H]2C1=O [Tadalafil] (20 µM) | 1 | 1.02 | 0.993 | 0.916 | 1.07 (inactive) | 1.07 (inactive) | 0.925 (inactive) | 0.957 (inactive) | 1.01 (inactive) | 1.03 (inactive) | 0.971 (inactive) | 0.911 (inactive) |
| CCOC(=O)[C@H](CCc1ccccc1)N[C@@H](C)C(=O)N1[C@H](C(=O)O)C[C@@H]2CCC[C@@H]21 [Ramipril] (20 µM) | 1.06 | 0.984 | 1.13 | 1.19 | 0.948 (inactive) | 0.963 (inactive) | 0.966 (inactive) | 0.999 (inactive) | 1.05 (inactive) | 0.964 (inactive) | 1.05 (inactive) | 0.911 (inactive) |
| NC(=O)c1ncn([C@@H]2O[C@H](CO)[C@@H](O)[C@H]2O)c1O [Mizoribine] (20 µM) | 0.99 | 1.06 | 1.06 | 1 | 0.951 (inactive) | 1.02 (inactive) | 1.01 (inactive) | 1.02 (inactive) | 1.02 (inactive) | 0.997 (inactive) | 1.01 (inactive) | 0.982 (inactive) |
| CN[C@@H]1[C@H](O[C@H]2[C@H](O[C@H]3[C@H](O)[C@@H](O)[C@H](N=C(N)N)[C@@H](O)[C@@H]3N=C(N)N)O[C@@H](C)[C@]2(O)C=O)O[C@@H](CO)[C@H](O)[C@H]1O [Streptomycin sulfate] (20 µM) | 0.95 | 0.989 | 0.957 | 1.15 | 0.988 (inactive) | 1.12 (inactive) | 1.02 (inactive) | 0.983 (inactive) | 1 (inactive) | 1.03 (inactive) | 0.977 (inactive) | 0.994 (inactive) |
| Cc1cccc(Nc2ccccc2C(=O)O)c1C [Mefenamic acid] (20 µM) | 1.08 | 0.988 | 0.961 | 1.03 | 1.05 (inactive) | 0.983 (inactive) | 1.01 (inactive) | 1.01 (inactive) | 0.998 (inactive) | 0.976 (inactive) | 0.995 (inactive) | 0.982 (inactive) |
| c1ccc2c(CC3=NCCN3)cccc2c1 [Naphazoline hydrochloride] (20 µM) | 0.845 | 0.633 | 0.644 | 0.57 | 1.01 (inactive) | 1.01 (inactive) | 1.01 (inactive) | 0.978 (inactive) | 1 (inactive) | 0.96 (inactive) | 1 (inactive) | 0.994 (inactive) |
| Cc1ncc([N+](=O)[O-])n1CC(O)CCl (stereo not drawn) [Ornidazole] (20 µM) | 0.007 | 0.984 | 1.04 | 0.0518 | 0.885 (inactive) | 0.00845 (active) | 0.0747 (active) | 0.976 (inactive) | 0.986 (inactive) | 0.962 (inactive) | 1.02 (inactive) | 0.0499 (active) |
| CC(C)(C)NC(=O)[C@@H]1C[C@@H]2CCCC[C@@H]2CN1C[C@@H](O)[C@H](Cc1ccccc1)NC(=O)[C@H](CC(N)=O)NC(=O)c1ccc2ccccc2n1 [Saquinavir mesylate] (20 µM) | 0.98 | 1.1 | 1.03 | 1.12 | 0.937 (inactive) | 0.966 (inactive) | 0.979 (inactive) | 1.24 (inactive) | 0.993 (inactive) | 0.944 (inactive) | 1.01 (inactive) | 1.03 (inactive) |
| COc1ccc2c(c1)c(CC(=O)OCC(=O)O)c(C)n2C(=O)c1ccc(Cl)cc1 [Acemetacin] (20 µM) | 0.906 | 1.03 | 0.985 | 1.06 | 0.983 (inactive) | 0.98 (inactive) | 0.964 (inactive) | 1.06 (inactive) | 1.01 (inactive) | 0.959 (inactive) | 1.01 (inactive) | 0.907 (inactive) |
| OC[C@@H](O)[C@@H](O[C@H]1O[C@H](CO)[C@@H](O)[C@H](O)[C@H]1O)[C@H](O)[C@@H](O)CO [Maltitol] (50 µM) | 1 | 0.988 | 1.02 | 0.976 | 1 (inactive) | 1.01 (inactive) | 0.988 (inactive) | 1.05 (inactive) | 1.02 (inactive) | 1.04 (inactive) | 1.01 (inactive) | 0.941 (inactive) |
| CC(=O)OCC(=O)[C@@]1(O)[C@H](C)C[C@H]2[C@@H]3CCC4=CC(=O)C=C[C@]4(C)[C@@]3(F)[C@@H](O)C[C@@]21C [Dexamethasone acetate] (20 µM) | 1.05 | 1.01 | 0.986 | 0.878 | 1.02 (inactive) | 1.06 (inactive) | 1.01 (inactive) | 0.987 (inactive) | 1.02 (inactive) | 1.02 (inactive) | 0.983 (inactive) | 0.993 (inactive) |
| CC[C@H]1OC(=O)C[C@@H](O)[C@H](C)[C@@H](O[C@@H]2O[C@H](C)[C@@H](O[C@H]3C[C@@](C)(O)[C@@H](O)[C@H](C)O3)[C@H](N(C)C)[C@H]2O)[C@@H](CC=O)C[C@@H](C)C(=O)/C=C/C(C)=C/[C@@H]1CO[C@@H]1O[C@H](C)[C@@H](O)[C@@H](OC)[C@H]1OC [Tylosin] (20 µM) | 0 | 0.953 | 0.966 | 0.0976 | 0.792 (inactive) | 0.0522 (active) | 0.0892 (active) | 0.849 (inactive) | 1.05 (inactive) | 0.984 (inactive) | 1.02 (inactive) | 0.105 (active) |
| Nc1nc(Cl)nc2c1ncn2[C@H]1C[C@H](O)[C@@H](CO)O1 [Cladribine] (20 µM) | 0.964 | 0.974 | 1.06 | 0.893 | 0.841 (inactive) | 1.06 (inactive) | 0.925 (inactive) | 0.684 (inactive) | 0.984 (inactive) | 0.934 (inactive) | 1.02 (inactive) | 0.957 (inactive) |
| CS(=O)(=O)CCNCc1ccc(-c2ccc3ncnc(Nc4ccc(OCc5cccc(F)c5)c(Cl)c4)c3c2)o1 [Lapatinib] (20 µM) | 1.05 | 1.05 | 1.02 | 1.01 | 1.03 (inactive) | 0.977 (inactive) | 1.03 (inactive) | 0.977 (inactive) | 1.02 (inactive) | 1.04 (inactive) | 1.01 (inactive) | 0.999 (inactive) |
| COC(=O)Nc1nc2cc([S+]([O-])c3ccccc3)ccc2[nH]1 (stereo not drawn) [Oxfendazole] (20 µM) | 0.943 | 1.04 | 1.01 | 0.99 | 1.01 (inactive) | 1.01 (inactive) | 1.04 (inactive) | 0.99 (inactive) | 1.04 (inactive) | 0.981 (inactive) | 1.04 (inactive) | 0.999 (inactive) |
| CN(C)c1nc(N(C)C)nc(N(C)C)n1 [Altretamine] (20 µM) | 0.899 | 1.05 | 0.993 | 0.972 | 1.08 (inactive) | 0.977 (inactive) | 1.06 (inactive) | 1.15 (inactive) | 1.04 (inactive) | 1.01 (inactive) | 1 (inactive) | 1.07 (inactive) |
| O=[N+]([O-])c1ccc2c(c1)Cc1ccccc1-2 [2-Nitrofluorene] (20 µM) | 0.873 | 0.978 | 0.973 | 0.994 | 0.997 (inactive) | 1 (inactive) | 1.04 (inactive) | 0.97 (inactive) | 1 (inactive) | 1.04 (inactive) | 0.995 (inactive) | 1.02 (inactive) |
